# In PubChem BioAssay AID540299 (ICCB-Longwood Screening Facility, Harvard Medical School, 2011):
# Several values for one entry are separate records, joined by “and”; a condition that tells them apart may be missing. Equal entries are not always repeated. Out of some 100,000 compounds screened, about 440 (0.44%) were called active. This is one part of a sample in which actives are shown more often than they occur. Rule as the data show it: active = inhibition above about 21% (passing the limit was not always enough); inactive = the rest. More than one record can exist for a structure, and the calls need not agree.
# Biological target: 1,4-dihydroxy-2-naphthoyl-CoA synthase (Mycobacterium tuberculosis (strain ATCC 25618 / H37Rv)) (UniProt P9WNP5)
# Sequence (P9WNP5 whole entry, looked up): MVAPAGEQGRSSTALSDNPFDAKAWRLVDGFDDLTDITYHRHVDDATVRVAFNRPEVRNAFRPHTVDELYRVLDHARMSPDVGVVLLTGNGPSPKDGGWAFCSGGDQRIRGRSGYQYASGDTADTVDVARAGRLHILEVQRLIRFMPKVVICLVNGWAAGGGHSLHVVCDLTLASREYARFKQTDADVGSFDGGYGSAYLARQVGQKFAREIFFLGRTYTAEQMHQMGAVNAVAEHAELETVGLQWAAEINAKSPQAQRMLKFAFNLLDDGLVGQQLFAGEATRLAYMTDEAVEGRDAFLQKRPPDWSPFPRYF
# Assay: M. tuberculosis MenB inhibitors, primary screen, biochemical, absorbance (AID 540299)
# Conditions: MenB enzyme assay, absorbance read-out; stronger effect = higher value; concentration not given here
row,Compound,inhibition
1,CCN1C(=O)C2(Sc3ccccc3C2=O)C(=O)N(CC)C1=S,-6.71% (inactive)
2,CN1C(=O)C(S(=O)(=O)c2ccccc2)C2CC1(C)Oc1ccccc12 (stereo not given),11.3% (inactive)
3,Cc1cccc(/N=c2\scc(-c3ccco3)n2-c2ccccc2)n1,-26.2% (inactive)
4,Cc1oc(-c2ccc(Cl)cc2)nc1CSCC(=O)N1CCc2ccccc21,8.32% (inactive)
5,COc1ccc(OCCOc2cccc(N)c2)cc1,-98.6% (inactive)
6,Cc1ccc(-c2csc3ncnc(NCCO)c23)cc1,-19.8% (inactive)
7,CCN(CC)C(=O)N1CCc2cc(OC)c(OC)cc2C1c1cc2cc(C)ccc2n(C(=O)N(CC)CC)c1=O (stereo not given),4.68% (inactive)
8,COc1cc(S(=O)(=O)N2CCCCC2)ccc1N=Cc1c(C)[nH]n(-c2ccccc2)c1=O,-6.35% (inactive)
9,Cc1ccc(NC(=O)c2nc[nH]c2C(=O)N2CCCCC2)c(C(=O)c2ccccc2)c1,39.3% (active) and -17.8% (inactive)
10,O=C(O)CSc1ccc2nnc(-c3ccc(F)cc3)n2n1,-23.7% (inactive)
11,Cc1cc(NC(=O)[C@H](C)NC(=O)c2ccco2)ccc1Br,0.245% (inactive)
12,C=CCSc1nnc(NC(=O)CSc2nc(C)cc(=O)[nH]2)s1,-17% (inactive)
13,CN1C(=O)C(C(=O)O)C2CC1Oc1ccccc12 (stereo not given),34.4% (active)
14,Cc1ccc(Cn2c(=O)c3ccccc3n3c(SCC(=O)N(C(C)C)C(C)C)nnc23)cc1,-3.38% (inactive)
15,CC1Sc2nnc(-c3ccc(OC(F)F)cc3)n2N=C1c1ccc(NS(C)(=O)=O)cc1 (stereo not given),-9.43% (inactive)
16,COc1ccc(N2CCN(C(=S)C3CCCCC3)CC2)cc1,1.7% (inactive)
17,Clc1ncn(CCOc2ccccc2)c1Cl,3.99% (inactive)
18,COc1cc(C)cc(CN2CCN(S(=O)(=O)c3ccccc3C#N)CC2)c1O,-41.6% (inactive)
19,N#CC(C#N)=Cc1ccc(OC(=O)c2cccs2)cc1,0.71% (inactive)
20,CCc1ccc2[nH]c(=O)c(CN(Cc3ccco3)C(=O)c3ccccc3)cc2c1,-39% (inactive)
21,COc1ccc(N(CCC#N)S(=O)(=O)c2ccc(Cl)cc2)cc1,34.8% (active)
22,O=C(O)/C(=C/C(=O)c1ccccc1)Nc1ccc(OC(F)(F)F)cc1,32.1% (active)
23,COC(=O)c1ccccc1S(=O)(=O)N1CCC(C(=O)OCC(=O)Nc2ccccc2F)CC1,-9.07% (inactive)
24,C=COc1ccc(N)cc1,-24.2% (inactive)
25,S=C(NC1CCCCC1)NN1CCOCC1,-1.62% (inactive)

row,Compound,inhibition
1,COc1cc(OC)c(NC(=O)C2CCCN(S(=O)(=O)c3ccc4c(c3)oc(=O)n4C)C2)cc1Cl (stereo not given),-18.8% (inactive)
2,Cc1ccc2[nH]c(=O)c(C(c3nnnn3C3CCCC3)N(C)C3CCCCC3)cc2c1 (stereo not given),3.2% (inactive)
3,CCOC(=O)CN1CCC(n2nnc3cc(C(F)(F)F)ccc32)CC1,40.1% (active)
4,O=C(c1nc(-c2ccc(Cl)cc2)n2c1CCCCC2)N1CCCCCC1,-18.8% (inactive)
5,CCCN(CCC)C(=O)c1cc(-c2ccccc2)n[nH]1,2.47% (inactive)
6,O=C1CC2NCCc3cccc1c32 (stereo not given),-9.34% (inactive)
7,NS(=O)(=O)c1ccc(NC(=O)Cc2ccccc2F)cc1,-21.5% (inactive)
8,O=C(COn1nnc2ccccc21)N1CCC(Cc2ccccc2)CC1,-32.5% (inactive)
9,CC(C)[C@H](NC(N)=O)C(=O)Nc1ccc(Cl)c(Cl)c1,-13.2% (inactive)
10,O=C(CC(NCCc1ccc(Cl)cc1)C(=O)O)c1ccc(Br)cc1 (stereo not given),-5.44% (inactive)
11,O=C1C=C/C(=N\OC(=O)c2ccccc2)C2=C1C1C=CC2C1 (stereo not given),-24.3% (inactive)
12,CCN(CC)c1ccc2cc(C(N)=O)/c(=N\NC(=O)c3ccccc3)oc2c1,-13.9% (inactive)
13,N#CCSc1ccccc1NC(=O)CN1CCc2sccc2C1c1cccs1 (stereo not given),-20.8% (inactive)
14,CCOC(=O)N1CCC(NC(=O)Cn2nc(Cc3cccnc3)c3ccccc3c2=O)CC1,13.3% (inactive)
15,CCC(=O)Nc1cc(NC(=O)c2ccco2)ccc1C,3.59% (inactive)
16,O=C(c1cccs1)N1CCCn2c(SCc3ccccc3Cl)nnc21,-21.4% (inactive)
17,COc1ccc(-c2nc3sc(-c4ccc(OC)cc4)nc3s2)cc1,26.2% (active)
18,COc1cc(CNC(=O)c2ccc(N(C)C)cc2)cc(OC)c1OC,-9.81% (inactive)
19,CC(NCCN1CCOCC1)C(=O)NC1CCCCC1 (stereo not given),35.5% (active)
20,Cc1cccc(C(=O)Nc2ccc(NC(=O)c3ccco3)cc2)c1,-25.7% (inactive)
21,CCOC(CSc1nnc2c3ccccc3n(CC)c2n1)OCC,-14% (inactive)
22,CCN(CC)CCn1c2ccccc2c2nc3cc(C(=O)O)ccc3nc21,-8.07% (inactive)
23,CN(C)c1ccc(/C=N/NC(=O)NC23CC4CC(CC(C4)C2)C3)cc1,-17% (inactive)
24,C=CCn1c(=NC(C)=O)sc2cc(F)ccc21,-10.2% (inactive)
25,O=S1(=O)CCC(S(=O)(=O)NC2CCCC2)C1 (stereo not given),-11% (inactive)

row,Compound,inhibition
1,COc1ccccc1CNCCN1CCOCC1,38.3% (active)
2,CC1CC(Nc2ncnc3c2cnn3C)CC(C)(C)C1 (stereo not given),-4.06% (inactive)
3,CC(C)c1ccc(-c2noc(C3CCCN(S(C)(=O)=O)C3)n2)cc1 (stereo not given),29.2% (active)
4,COc1ccc(C2NNC(=S)S2)cc1 (stereo not given),1.67% (inactive)
5,COC(=O)c1ccccc1NC(=O)C1CCN(S(=O)(=O)c2ccc(OC)c(OC)c2)CC1,-4.4% (inactive)
6,CCCCC#Cc1cncc(C(=O)O)c1,-22.8% (inactive)
7,Cc1ccc2c(c1)c1c3n2CCN(C2CCO2)C3CCC1 (stereo not given),-8.76% (inactive)
8,COc1ccc(-c2noc(N3CCN(c4ccc(OC)cc4)CC3)n2)cc1,1.43% (inactive)
9,CCN(CC)Cc1cc(C(=O)O)co1,31.6% (active)
10,CC(c1ccccc1)n1cnc2c(oc3ccccc32)c1=O (stereo not given),7.36% (inactive)
11,CC1CC(C)CN(C(=O)COC(=O)c2ccccc2NC(=O)c2ccco2)C1 (stereo not given),9.45% (inactive)
12,N#CSc1ccc(N2CCCCC2)cc1,-10.6% (inactive)
13,O=C(Cn1cc(C(F)(F)F)ccc1=O)Nc1ccc(S(=O)(=O)N2CCCC2)cc1,17% (inactive)
14,O=S(=O)(c1cccs1)N(c1ccccc1)C(F)F,9.14% (inactive)
15,Cn1nnc(C(O)CNCc2ccc(F)cc2)n1 (stereo not given),29.6% (active)
16,O=C(c1ccccc1)N1CCN(c2cccc(Cl)c2)CC1,-21% (inactive)
17,COc1ccc(S(N)(=O)=O)cc1C(=O)OC1CCCCC1=O (stereo not given),-12.8% (inactive)
18,O=C(CN1CCCCC1)N1N=C(c2cccs2)CC1c1ccc(O)cc1 (stereo not given),-15.9% (inactive)
19,O=C(O)/C(=C/C(=O)c1ccc(F)cc1)Nc1ccc2[nH]c(=O)[nH]c2c1,-9.19% (inactive)
20,COc1cccc(-c2noc(NCCN3CCOCC3)n2)c1,-12.4% (inactive)
21,O=C(CCn1c(=O)c2cccn2c2ccc(F)cc21)NC1CCCCC1,-14.7% (inactive)
22,CCCNC(=O)c1cc(C(C)C)on1,-9.37% (inactive)
23,CCn1c(SCc2cc(=O)n3ccsc3n2)nnc1-c1cccs1,9.46% (inactive)
24,COc1cccc2c(C)nc(NC3=NCN(CC4CCCO4)CN3)nc12 (stereo not given),-8.02% (inactive)
25,CS(=O)(=O)Cc1ccccc1,28.2% (active)

row,Compound,inhibition
1,CCCCn1c(N)c(N2CCOCC2)c(=O)n(CC(=O)NCCc2ccccc2)c1=O,2.85% (inactive)
2,CCOc1ccc(CN(C)C(C)c2nnc(-c3ccc(C)cc3)o2)cc1 (stereo not given),-8.7% (inactive)
3,CC(=O)N(Cc1cc2ccccc2[nH]c1=O)c1ccccc1,-11.4% (inactive)
4,N#CSc1ccc(N)c(Br)c1,24.6% (active)
5,CN1C(=O)c2cccc(NC(=O)c3ccccc3)c2C1=O,-46.4% (inactive)
6,CC1CCCC(NC(=O)COC(=O)c2cccc(S(=O)(=O)N(C)C)c2)C1C (stereo not given),-17.8% (inactive)
7,Fc1ccc(C=Nc2ccc3c(c2)OCO3)cc1,10.6% (inactive)
8,CC(C)(C)c1ccc(OCc2nnc(SCC(N)=O)n2-c2ccccc2)cc1,-20.4% (inactive)
9,C/C(=C\C(=O)c1ccccc1)Nc1cccc(O)c1,-47% (inactive)
10,CC(C)c1cc(C(=O)O)on1,31.1% (active)
11,O=C(O)C1C2C=CC(O2)C1C(=O)NCCc1cccc(Cl)c1 (stereo not given),-14.4% (inactive)
12,OC(COc1ccc(Cl)cc1)C(O)C(O)c1cnn(-c2ccccc2)n1 (stereo not given),-25.4% (inactive)
13,N#Cc1cc(Cl)c2c(c1)OCCO2,-39.8% (inactive)
14,Cc1cc(C)n(CC(O)CNCc2ccco2)n1 (stereo not given),-21.2% (inactive)
15,CC1(C)CC(=O)C2=C(C1)N=C1SCCC(=O)N1C2c1ccc(Br)cc1 (stereo not given),-1.14% (inactive)
16,CCSc1nnc(C2CCN(CC(=O)Nc3ccc(N4CCCCCC4)cc3)CC2)n1C,-53.3% (inactive)
17,CCCC(=O)N1CCN(c2ccc(NC(=O)c3ccco3)cc2Cl)CC1,36.3% (active)
18,CC(Oc1ccccc1)c1nn2c(-c3cccnc3)nnc2s1 (stereo not given),-64.7% (inactive)
19,COc1ccc2c(CC(=O)OCC(=O)Nc3c(C)n(C)n(-c4ccccc4)c3=O)coc2c1,-0.895% (inactive)
20,O=C(c1ccco1)N1CCCCCCC1,1.17% (inactive)
21,CCOC(=O)C1(Cc2ccc(O)cc2)NC(c2ccccc2F)C2C(=O)N(C)C(=O)C21 (stereo not given),-10.9% (inactive)
22,O=C1C2N=NN(CC(=O)N(c3ccccc3)c3ccccc3)C2C(=O)N1c1ccc(Cl)cc1 (stereo not given),-6.55% (inactive)
23,CC(C)(C)CNC(=S)NN,-27.8% (inactive)
24,O=c1c(O)coc(CO)c1C(Nc1ccccn1)c1ccccc1O (stereo not given),-8.94% (inactive)
25,CC1CCCCN1C(=O)c1ccc2ccccc2n1 (stereo not given),-16.5% (inactive)
